Read-out in experiment [1]: Macrophage colony-stimulating factor (MCSF), CSF1 (gene 1435)
As to the kind of experiment: BSK_CASM3C_MCSF: BioMAP Diversity Plus: CASM3C Assay for Macrophage colony-stimulating factor (MCSF) Biomarker Activity (AID 2283044).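 Note: M-CSF protein amount quantified by ELISA after 24 h exposure.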 The following applies: primary human coronary artery smooth muscle cells; actives raise or lower the signal.

Read-out in experiment [2]: Low-density lipoprotein receptor (LDLR), LDLR (gene 3949)
As to the kind of experiment: BSK_CASM3C_LDLR: BioMAP Diversity Plus: CASM3C Assay for Low-density lipoprotein receptor (LDLR) Biomarker Activity (AID 2283045).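 Note: LDLR protein level on the cell surface quantified by ELISA.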 The following applies: primary human coronary artery smooth muscle cells; actives raise or lower the signal.

Read-out in experiment [3]: Monocyte Chemoattractant Protein-1 (MCP1), CCL2 (gene 6347)
As to the kind of experiment: BSK_CASM3C_MCP1: BioMAP Diversity Plus: CASM3C Assay for Monocyte Chemoattractant Protein-1 (MCP1) Biomarker Activity (AID 2283046).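 Note: MCP-1 level quantified by ELISA 24 h after dosing.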 As to conditions: primary human coronary artery smooth muscle cells; actives raise or lower the signal.

The nature of experiment [4]: BSK_CASM3C_Proliferation: Cell Proliferation Assessment in the BioMAP Diversity Plus: CASM3C Assay (AID 2283047).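 Note: sulforhodamine B total protein stain as relative cell number at 560 nm; sub-confluent cells exposed 48 h before staining; fitted both ways against DMSO so gain or loss of cell number.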 The following applies: primary human coronary artery smooth muscle cells.
Read-out in experiment [5]: Monokine induced gamma interferon (MIG), CXCL9 (gene 4283)
As to the kind of experiment: BSK_CASM3C_MIG: BioMAP Diversity Plus: CASM3C Assay for Monokine induced gamma interferon (MIG) Biomarker Activity (AID 2283048).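 Note: MIG protein level measured by ELISA.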 As to conditions: primary human coronary artery smooth muscle cells; actives raise or lower the signal.

Read-out in experiment [6]: serum amyloid A (SAA), SAA1 (gene 6288)
As to the kind of experiment: BSK_CASM3C_SAA: BioMAP Diversity Plus: CASM3C Assay for serum amyloid A (SAA) Biomarker Activity (AID 2283049). The following applies: primary human coronary artery smooth muscle cells; actives raise or lower the signal.

A short description of experiment [7]: BSK_CASM3C_SRB: Viability Assessment in the BioMAP Diversity Plus: CASM3C Assay (AID 2283050).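 Note: total protein by SRB staining as cytotoxicity measure in parallel cultures; cells exposed to compound for 24 h.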 The following applies: primary human coronary artery smooth muscle cells.
Read-out in experiment [8]: Thrombomodulin, THBD (gene 7056)
Put plainly: BSK_CASM3C_Thrombomodulin: BioMAP Diversity Plus: CASM3C Assay for Thrombomodulin Biomarker Activity (AID 2283051).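 Note: thrombomodulin protein level measured by ELISA 24 h after dosing.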 As to conditions: primary human coronary artery smooth muscle cells; actives raise or lower the signal.

Read-out in experiment [9]: Tissue Factor, F3 (gene 2152)
Put plainly: BSK_CASM3C_TissueFactor: BioMAP Diversity Plus: CASM3C Assay for Tissue Factor Biomarker Activity (AID 2283052).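 Note: cell surface tissue factor protein level read by ELISA.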 As to conditions: primary human coronary artery smooth muscle cells; actives raise or lower the signal.

Read-out in experiment [10]: Interferon-gamma inducible Protein 10 (IP10), CXCL10 (gene 3627)
Put plainly: BSK_hDFCGF_IP10: BioMAP Diversity Plus: hDFCGF Assay for Interferon-gamma inducible Protein 10 (IP10) Biomarker Activity (AID 2283053). As to conditions: primary human foreskin fibroblasts; actives raise or lower the signal. In a few lines: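 IP-10 levels, quantified by ELISA, are taken from human foreskin fibroblast cultures 24 h after chemical treatment, with DMSO serving as negative control and baseline for bidirectional analysis.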

The source holds several records for some structures; these can differ, active in one and inactive in another. Calls of active or inactive are those of the source. Rule for the calls: active = hit-call score of the fitted dose curve at least 0.9, where 1 is the maximum; inactive = score below 0.9.

With `C=C(C)C(=O)[O][Sn]([CH2]CCC)([CH2]CCC)[CH2]CCC`, the AC50 (as a rule, the concentration giving half of the maximal activity seen) in experiment [1] is 0.326 µM (active); in experiment [2] it was 0.148 µM (active); in [3], 0.292 µM (active); in experiment [4], 0.148 µM (active); in experiment [5], 1.03 µM (active); in experiment [6] it was 0.366 µM (active). Besides, the concentration at half-maximal activity (AC50) was 0.148 µM (active) in experiment [7], 1.54 µM (active) in experiment [8], 1.15 µM (active) in experiment [9] and 0.148 µM (active) in experiment [10].

`COP(=S)(OC)Oc1c(Cl)cc(C)cc1Cl`: the result in experiment [1], in experiment [2], in experiment [3], in [5], in experiment [6] and in experiment [7] was inactive. Also, the result in [8] and in experiment [10] was inactive. The values for the AC50 in [4] and in [9] were 20 µM (active) and 5.88 µM (active), respectively.

On to `CC(C)c1ccc(CO)cc1`, for which the outcome in experiment [1], in [2], in experiment [3], in experiment [4], in experiment [5] and in experiment [6] was inactive. For the same molecule, the result in experiment [7], in experiment [8], in experiment [9] and in [10] was inactive.

`ClC1(Cl)C2(Cl)C3(Cl)C4(Cl)C(Cl)(Cl)C5(Cl)C3(Cl)C1(Cl)C5(Cl)C24Cl` (stereo unspecified): the result in experiment [1], in experiment [3], in experiment [4], in [5], in experiment [6] and in experiment [7] was inactive. Moreover, the outcome in experiment [8], in experiment [9] and in experiment [10] was inactive. For the same molecule, in experiment [2], the concentration at half-maximal activity (AC50) was 1.14 µM (active).

Turning to `BrCCBr`, the result in [1], in [2], in [3], in experiment [5], in [6] and in experiment [7] was inactive. Moreover, the outcome in experiment [8], in [9] and in experiment [10] was inactive. Besides, the AC50 in experiment [4] was 0.197 µM (active).

For `CCOP(=S)(OCC)SCCS(=O)(=O)CC`, the outcome in [1], in experiment [2], in experiment [3], in [4], in experiment [5] and in experiment [6] was inactive. Moreover, the outcome in [7], in experiment [8], in experiment [9] and in [10] was inactive.

`CCC(=O)C(CC(C)N(C)C)(c1ccccc1)c1ccccc1` (stereo unspecified): the result in experiment [1], in experiment [2], in [3], in [4], in experiment [5] and in experiment [6] was inactive. Further, the outcome in [7], in [8], in experiment [9] and in experiment [10] was inactive.

`CC12CC1(C)C(=O)N(c1cc(Cl)cc(Cl)c1)C2=O` (stereo unspecified): the outcome in experiment [1], in experiment [2], in [3], in experiment [4], in experiment [5] and in [6] was inactive. Further, the result in experiment [7], in [8], in experiment [9] and in experiment [10] was inactive.

On to `COc1cc(-c2ccc(N)c(OC)c2)ccc1N`, for which the result in experiment [1], in [2], in [3], in experiment [4], in experiment [5] and in [6] was inactive. Moreover, the outcome in experiment [7], in experiment [8], in [9] and in [10] was inactive. In addition, in [4], the concentration at half-maximal activity (AC50) was 15 µM (active).

Regarding `COc1cc(OC)nc(NC(=O)NS(=O)(=O)c2ncccc2C(=O)N(C)C)n1`, the outcome in [1], in experiment [2], in experiment [3], in experiment [4], in experiment [5] and in [6] was inactive. Also, the outcome in [7], in experiment [8], in experiment [9] and in experiment [10] was inactive.

For the molecule `O=C1C2(Cl)C3(Cl)C4(Cl)C(Cl)(Cl)C5(Cl)C3(Cl)C1(Cl)C5(Cl)C24Cl` (stereo unspecified), the concentration at half-maximal activity (AC50) was 26.6 µM (active) in experiment [1]; 10.5 µM (active) in experiment [2]; 31.3 µM (active) in experiment [3]; 6.61 µM (active) in experiment [4]; 34.2 µM (active) in experiment [5]; 23.3 µM (active) in experiment [6]. Also, the AC50 in experiment [7] was 24 µM (active); in [8] it was 33.6 µM (active); in experiment [9], 19.3 µM (active); in experiment [10], 4.03 µM (active).

For `NC(=S)Nc1ccccc1`, the outcome in experiment [1], in experiment [2], in [3], in experiment [4], in experiment [5] and in [6] was inactive. Moreover, the outcome in experiment [7], in [8], in experiment [9] and in [10] was inactive.

Take `CCOP(=S)(OCC)SCSP(=S)(OCC)OCC`: the result in [1], in experiment [2], in experiment [3], in [4], in experiment [5] and in experiment [6] was inactive. For the same molecule, the result in experiment [7], in experiment [8] and in [9] was inactive. For the same molecule, in experiment [10], the half-maximal activity concentration (AC50) was 13.9 µM (active).

With `ClCC(Cl)CCl`, the result in experiment [1], in experiment [2], in experiment [3], in experiment [4], in experiment [5] and in experiment [6] was inactive. Further, the result in experiment [7], in [8], in [9] and in [10] was inactive.

For the molecule `CC(=O)C(Cl)C(=O)N(C)C` (stereo unspecified), the concentration at half-maximal activity (AC50) in experiment [1] was 16.3 µM (active); in experiment [4] it was 35.5 µM (active); in experiment [9], 7.43 µM (active). Further, the outcome in experiment [2], in experiment [3], in [5], in [6], in experiment [7] and in [8] was inactive. The result in experiment [10] was inactive.

Turning to `O=Cc1cccc(Oc2ccccc2)c1`, the outcome in [1], in experiment [2], in [3], in [4], in experiment [5] and in experiment [6] was inactive. In addition, the outcome in [7], in [8], in experiment [9] and in [10] was inactive.

Consider `O=C(O)C(F)(F)C(F)(F)C(F)(F)C(F)(F)C(F)(F)C(F)(F)F`, for which the result in [1], in [2], in experiment [3], in experiment [4], in experiment [5] and in experiment [6] was inactive. Moreover, the result in [7], in experiment [8], in experiment [9] and in experiment [10] was inactive.

Values taken from PubChem BioAssay (EPA / NIEHS).
